# Measurements as given in PubChem BioAssay (NCI).
# This is part of a sample that, as a whole, favours compounds with a hit. Of some 79,000 tested, about 15% had one in any assay. A number with no mark means an inactive call. Activity calls are given as the source filed them. No stated cut-off is given here; in the data, active means growth inhibition above about 70%; inactive means the rest.
# Assay: NCI Yeast Anticancer Drug Screen. Data for the mlh1 rad18 strain (AID 175)
# Conditions: S. cerevisiae mlh1 rad18 strain growth inhibition, stronger effect = higher value; at 50.0 µM unless noted
# How it was run: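 Genetically defined yeast (DNA repair-deficient) exposed to compounds; growth inhibition determined relative to vehicle.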
row,Compound,growth inhibition
1,O=C1C=C(Nc2ccccc2)C(=O)C=C1Nc1ccccc1,-6%
2,CCOC(=O)c1c(C)[nH]c(C(=O)CCN(C)C)c1C,0.65%
3,CCN(Cc1ccccc1)c1nnnn1-c1ccccc1,-10.6%
4,CC1CC(C)OC(c2ccccc2Cl)O1 (stereo not given),25%
5,CC(=O)OC1CCC2(C)C3CCC4(C)C(C(C)CCCC(C)C)CCC4C3C3CC32C1 (stereo not given),0.1%
6,CCCCOC(=O)C1CN2C=CC=NC2=NC1(C(F)(F)F)C(F)(F)F (stereo not given),-43.1%
7,NC(Cc1cc(Br)c(Oc2ccc(O)cc2)c(Br)c1)C(=O)O (stereo not given),20.9%
8,CCCCCCC1OC(C)C(C)O1 (stereo not given),15.4%
9,O=[N+]([O-])/C=C/c1cn(CCCCCCCCCCCCn2cc(/C=C/[N+](=O)[O-])c3ccccc32)c2ccccc12,-13.6%
10,O=C(O)C1CCc2ccccc21 (stereo not given),-20.1%
11,C=CCN(CC=C)C(=O)Nc1cccc(C)c1,-21%
12,CC1Sc2ccccc2-c2[nH]c3ccccc3c21 (stereo not given),66.1%
13,O=C1OCC=C1Sc1ccccc1,-8.8%
14,O=C1C(CN2CCCC2)CCCC1CN1CCCC1 (stereo not given),-10.1%
15,Cc1cc(=O)oc2nn(CCO)c(C)c12,-13.7%
16,O=C(OC1OCC(OCc2ccccc2)C(OCc2ccccc2)C1OCc1ccccc1)c1ccccc1 (stereo not given),-9.15%
17,O=S(=O)(Cl)c1ccc(Cl)cc1,-7.25%
18,OCC#CC#CCO,-1.45%
19,Nc1nnc2nc(C3(c4nc5nnc(N)n5[nH]c4=O)CCCC3=O)c(=O)[nH]n12,16.2%
20,CN[C@@H]1[C@H](O)[C@H](NC)[C@H]2O[C@@]3(O)C(=O)C[C@@H](C)O[C@H]3O[C@@H]2[C@H]1O,-9.1%

row,Compound,growth inhibition
1,O=C1CSC(c2c[nH]c3ccccc23)N1c1ccc(Cl)cc1 (stereo not given),-30.4%
2,CC(C)c1ccccc1O,22.4%
3,CCn1c2ccccc2c2cc(N=Nc3ccc4c(c3)c3ccccc3n4CC)ccc21,35.5%
4,C#CC(O)C1OC(C)(C)OC1C1COC(C)(C)O1 (stereo not given),-5.65%
5,CCOC(C)(Cc1ccccc1[N+](=O)[O-])OCC,18.5%
6,Cc1cc(=O)[nH]c(NN2C(Cl)C(=O)C2c2ccccc2O)n1 (stereo not given),-13.8%
7,O=C1c2cccc3c([N+](=O)[O-])ccc(c23)C(=O)N1Cc1cccnc1,99.4% (active)
8,CCCCCCCCCCCCCCCCCCNC(=S)N/N=C/c1ccccc1[N+](=O)[O-],-7.65%
9,Cc1cc(NC(=O)C(=O)Cc2nc3ccccc3s2)ccc1Cl,19.1%
10,O=C(O)c1cccc(C(=O)O)c1Sc1ccccc1,12.1%
11,CCc1ccc(NS(=O)(=O)c2ccccc2[N+](=O)[O-])cc1,65.5%
12,CCN(CC)C(=O)CCn1cc(F)c(=O)[nH]c1=O,-15.9%
13,Cc1c(CC#N)cc(C)c2c3c([nH]c12)-c1ccccc1CC3,18.9%
14,Cc1ccc(-c2c(C#N)c(O)n(NS(=O)(=O)c3ccccc3)c(=O)c2C#N)cc1,-11.7%
15,COC(=O)c1cc(Cl)ccc1OCC(=O)Nc1ccccc1,-29.1%
16,C#CCN(N=O)C(=O)NCCCCC(NC(C)=O)C(=O)NCc1ccccc1 (stereo not given),-15.1%
17,Clc1cccc(C2ON=C(c3ccccc3)N2C23CC4CC(CC(C4)C2)C3)c1Cl (stereo not given),-3.95%
18,CC(C)(Nc1ccccc1)C(=O)OC(C)(C)C(=O)Nc1ccccc1,-7.4%
19,C=CSS/C(=C/N(C=O)Cc1cnc(C)nc1N)CCO,-10%
20,CCCCC(Sc1nn(C2OC(COC(=O)c3ccccc3)C(OC(=O)c3ccccc3)C2OC(=O)c2ccccc2)c(=O)[nH]c1=O)C(=O)OCC (stereo not given),7.45%
